The list is not random: actives were taken first. Their share in the collection is about 12%.
AMA1 RON2 block: disrupts binding of P. falciparum AMA1 to RON2 | AID 720542 | actives 0.2% (n = 360,000) | Potency, µM (highest dose often 58.2 µM), inactives show at the top dose activity change, negative = inhibition, usual class: inhibitors | AlphaScreen AMA1-biotinylated RON2 peptide binding;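 note: 0% = vehicle wells and -100% = peptide control; nearly all actives have a fitted effect of over 45% in size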
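AMA1 (3D7) with his tag at 25 nM final met compounds first, then biotinylated RON2 peptide at 25 nM; detection used donor plus acceptor beads, 10 µg/mL apiece, read by AlphaScreen after 30 min at room temperature.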
Pf growth 48h: P. falciparum growth inhibition at 48 hours (one generation); actives 5.9% (n = 310,000); Potency, µM (top dose mostly 28.7 µM), for inactives: top-dose activity change, negative = inhibition, most hits filed as inhibitors; P. falciparum luciferase growth in erythrocytes, 48 h; note: % is set by controls: 0 for no effect and ±100 for the full control effect
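Here the parasites carry a stable luciferase gene and grow inside erythrocytes in Albumax-based RPMI medium with compound for one erythrocytic cycle. Activity is scored as loss of luminescent signal.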
NS1 function inh: inhibitors of influenza NS1 protein function. Potency, µM (doses to about 46.1 µM), for the others: top-dose activity, positive = more growth. actives 0.4% (n = 270,000); calls by dose curve; note: actives are rising curves; nearly all actives have a fitted effect of over 50% in size
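S. cerevisiae expressing influenza A NS1, grown in glucose, washed, then diluted 1:100 into pH 6.0 -URA galactose medium with 23 nl compound. Growth recovery read as OD600; NS1-free strain serves as control.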
SARS PLpro yeast: inhibitors of SARS-CoV papain-like protease in yeast | actives 0.19% (n = 330,000) | S. cerevisiae expressing SARS-CoV PLpro, growth rescue | Potency, µM (titrated, usually from 32.9 µM), for the others: at the top dose activity, positive = growth rescue, hits mostly activators; calls by dose curve; note: 0% is about no effect; nearly all actives have a fitted effect of over 55% in size
HCV inh: blocks hepatitis C virus; Huh7.5.1 HCVcc-Cre infection, luciferase reporter, 44 h; Potency, µM (highest dose often 41.8 µM), for the others: at the top dose activity change, negative = inhibition, actives largely listed as inhibitors; actives 3.4% (n = 340,000); note: % is set by controls: 0 for no effect and ±100 for the full control effect
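Infectious HCVcc-Cre (~0.5 moi) was added to cells just after compound, with cells seeded 4 h earlier at 1,000 per well. Luciferase activity after 44 h culture reported infection; substrate was incubated 15 min at room temperature before reading.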
Pf growth 96h: P. falciparum growth inhibition at 96 hour, primary screen for plastid delayed-death inhibitors. P. falciparum luciferase reporter growth, 96 h. actives 6.9% (n = 320,000). Potency, µM (titrated, usually from 28.7 µM), for the others: at the highest dose activity change, negative = inhibition, actives largely listed as inhibitors; note: % is set by controls: 0 for no effect and ±100 for the full control effect
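Cell-based qHTS: luciferase-tagged P. falciparum in erythrocytes (2% hematocrit, 0.05% parasitemia final) incubated with compounds for 96 hours, 37 C, 5% CO2; luciferase detection reagent then added and luminescence measured.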
Starred values were filed as active, the others as inactive; ? = inconclusive; . = no result shown; [ ] = another dose, or the depositor's remark. Unless noted, calls come from the whole dose curve; as a rule, active = well fitted curve in the direction sought with a large enough effect; inconclusive = small, poorly fitted or top-dose-only effect, or another doubt; inactive = no such curve, though single readings can be large; an effect the other way counts as inactive or inconclusive. Potency is the fitted concentration of half-maximal effect.

SMILES	AMA1 RON2 block	Pf growth 48h	NS1 function inh	SARS PLpro yeast	HCV inh	Pf growth 96h
CCC(c1nnnn1Cc1ccc2c(c1)OCO2)N1CCN(c2ccccc2)CC1 (centres undefined)	?	11.7µM*	-49.7%	-6.9%	1.8%	20.7%
CCOC(=O)COc1cc(=O)n(CC)c2ccccc12	14.0%	17.3%	-25.3%	-1.5%	?	8.28µM*
CCc1nc2ccc(C(=O)N(CC)CCN(C)C)cn2c1N(C)Cc1nccs1	7.7%	.	.	.	.	.
COc1ccc(N2CCN(C(=O)CSc3nnc4n3C(C)(C)Cc3ccccc3-4)CC2)cc1	-2.0%	11.7µM*	-12.9%	-2.7%	?	?
c1cncc(-c2nc(NCc3ccco3)c3ccccc3n2)c1	7.0%	11.7µM*	-6.0%	?	10µM*	34.5%
Cc1ccc(S(=O)(=O)N2CCCC(c3nnc4n3-c3ccccc3SC4)C2)cc1 (centres undefined)	-3.3%	0.0%	2.8%	3.2%	-29.6%	13.1µM*
CSc1ccccc1C(=O)C1CCCN(C(=O)c2ccc(N3CCOCC3)cc2)C1 (centres undefined)	10.0%	-13.9%	-0.5%	1.0%	?	10.4µM*
C[C@H](CO)N1C[C@H](C)[C@@H](CN(C)S(=O)(=O)c2cccs2)Oc2ccc(NS(=O)(=O)c3ccc(F)cc3)cc2C1=O	-5.7%	.	.	2.3%	-4.2%	.
CC(C)Cc1nc(N2CCN(C(=O)C(C)C)CC2)c(C#N)c2c1CCC2	-16.8%	151.2%	-50.2%	-1.2%	-22.5%	?
COc1ccc(CNC(=O)C(=O)NCCC2CCCCN2S(=O)(=O)c2ccc(C)cc2)cc1 (centres undefined)	-7.5%	?	.	-6.0%	?	?
CCc1nnc(SCC(=O)Nc2ccccc2)n1CC1CCCO1 (centres undefined)	-4.5%	10.9%	3.3%	-2.2%	.	17.5%
COc1ccc(OC)c(C(c2nnnn2Cc2ccccc2)N2CCN(C3CCCCC3)CC2)c1 (centres undefined)	-2.8%	10.4µM*	-7.9%	2.7%	-15.5%	-16.2%
CCC(=O)c1ccc(OCC(=O)NCc2ccccc2CN2CCCC2)cc1	-0.5%	.	.	3.3%	?	.
O=C1C(c2ccc(F)cc2)N(CC2COc3ccccc3O2)C(=O)CN1C1CCCCC1 (centres undefined)	4.1%	2.33µM*	4.9%	4.7%	3.2%	?
CCCCn1c(N)c(N(CC(C)C)C(=O)C2CC(=O)N(c3ccc(CC)cc3)C2)c(=O)[nH]c1=O (centres undefined)	-2.9%	?	.	-1.2%	5.1%	-14.6%
COc1ccc(/C=C/C(=O)C23CC4CC(CC(C4)C2)C3)cc1CN1CCOCC1	?	13.1µM*	.	6.6%	?	20.9%
CCC(=O)N1N=C(c2ccccc2)CC1c1ccccc1 (centres undefined)	-4.2%	?	-9.8%	-3.0%	-22.4%	?
CC(C)Cn1nc(NC(=O)C(C)(C)C)c2cc3ccccc3nc21	94.2%	9.28µM*	-5.7%	-8.4%	-9.5%	?
CCCCCCCC[n+]1c(C)n(-c2ccccc2)c2ccc(NC(C)=O)cc21	3.4%	?	5.1%	1.3%	14.1µM*	-0.1%
O=C(CNC(=O)c1ccccc1F)OCCOc1cccc(Cl)c1	5.7%	?	.	-0.5%	6.5%	15.6%
CCCN1CCC(NC(=S)Nc2ccc([N+](=O)[O-])cc2)CC1	0.6%	3.7µM*	3.3%	0.4%	?	?
Cc1cc2nc(N=C(N)N)nc(C)c2cc1C	-10.7%	?	.	-1.1%	?	0.0%
O=C(CSc1ccc(-c2cccnc2)nn1)Nc1ccc(Br)cc1	3.6%	-17.1%	1.7%	-0.7%	12.6µM*	?
COc1ccc(C2=Nc3nc(-c4ccccc4)cn3C(c3ccc(OC)cc3)C2)cc1 (centres undefined)	14.3%	2.94µM*	23.7%	-3.1%	-10.1%	?
Cc1ccc(C)c2[nH]c(=O)c(CCNC(=O)c3cc4ccccc4o3)cc12	-1.6%	?	-92.4%	-2.6%	14.4%	?
SMILES	AMA1 RON2 block	Pf growth 48h	NS1 function inh	SARS PLpro yeast	HCV inh	Pf growth 96h
Cc1cc(C(=O)COC(=O)c2ccc(O)cc2O)c(C)n1-c1ccc(OC(F)F)cc1	-0.5%	9.28µM*	.	-3.6%	10µM*	?
CN(C(=O)CSc1nc2ccccc2c(=O)n1-c1ccccc1Cl)C1CCS(=O)(=O)C1 (centres undefined)	0.5%	.	.	1.8%	-11.2%	.
CCOC(=O)C1CCN(C(=O)CSc2c3c(nc4ccccc24)CCC3)CC1	-12.5%	0.0%	.	-2.7%	-8.1%	20.9%
Cc1ccc(NC(=O)C2CCN(S(=O)(=O)c3ccc4c(c3)NC(=O)C(C)S4)CC2)cc1Cl (centres undefined)	-3.0%	13.1µM*	27.1%	-0.6%	?	?
CCN(c1ccc(NC(=O)c2ccc(Cl)nc2)cc1)C(C)C	-0.1%	5.6%	.	1.2%	15.3%	25.1%
Cc1cc(NC(=O)CN2C(=O)CC(c3ccco3)Sc3ccccc32)no1 (centres undefined)	-8.7%	?	?	21.9%	35.5µM*	11.7µM*
CC(=O)O[C@]1(C(C)=O)CCC2C3C=C(C)C4=CC(=O)CC[C@]4(C)C3CC[C@@]21C (some centres undefined)	0.0%	?	-3.7%	0.2%	?	?
Cc1ccc(/C(O)=C2\C(=O)C(=O)N(CC(C)O)C2c2ccccn2)cc1 (centres undefined)	4.8%	-10.3%	-1.9%	-0.6%	8.8%	-19.7%
Cc1ccc(S(=O)(=O)N2CC3CCCN3c3ccc(C(F)(F)F)cc32)cc1 (centres undefined)	2.0%	10.4µM*	16.7%	2.9%	?	?
Cc1cc(/C([O-])=C(/C(=S)Nc2ccc(F)cc2)[n+]2ccccc2)c(C)n1-c1ccc(F)cc1	2.8%	18.6%	20.8%	0.1%	14.1µM*	?
Cc1ccc(Nc2nc(-c3sc(NC(=O)c4ccco4)nc3C)cs2)cc1	30.0%	9.28µM*	?	1.6%	?	?
COc1ccc(-c2cc(C(=O)N(C)CC(=O)Nc3ccccc3Br)c3ccccc3n2)cc1OC	9.6%	8.28µM*	.	-7.4%	20µM*	9.28µM*
O=S(=O)(c1ccc(F)cc1)N1CCc2ccccc21	12.7%	12.4%	8.2%	-1.8%	14.7%	-14.1%
CC(OC(=O)c1ccc(Cl)c(S(=O)(=O)N2CCOCC2)c1)C(=O)Nc1ccc(S(N)(=O)=O)cc1 (centres undefined)	24.9%	?	.	2.2%	6.2%	-3.4%
CCOc1ccc(NC(=O)CSc2ccc(-c3ccccn3)nn2)cc1	-27.9%	?	-2.9%	7.94µM*	2.6%	?
O=C(O)/C=C/c1ccc([N+](=O)[O-])o1	-5.9%	-2.4%	.	3.2%	0.6%	?
CSCC[C@H](NC(=O)OC(C)(C)C)c1nnc(SCc2ccc(F)cc2)o1	-5.5%	?	-59.5%	-18.6%	?	?
Cc1cc(=O)n2nc(N3CCCC(C(=O)N4CCOCC4)C3)sc2n1 (centres undefined)	-11.5%	1.0%	7.1%	1.3%	12.2%	11.7µM*
Cc1ccc(CC(=O)Nc2cccnc2)cc1	-15.7%	13.9%[5.75 µM]	.	1.4%	-0.7%	21.4%
Cc1ccc(S(=O)(=O)N2CCC(=O)N(C(COCc3ccccc3)Cc3ccccc3)CC2)cc1 (centres undefined)	1.0%	10.4µM*	-6.7%	2.8%	-8.1%	10.4µM*

Screening data (PubChem BioAssay)
